In PubChem BioAssay (NCATS):
Several values for one entry are separate records, joined by “and”; a condition that tells them apart may be missing. Equal values may be shown once. Results filed as inconclusive are left out. Activity calls are given as the source filed them. Calls come from the whole dose curve; as a rule, active = well fitted curve in the direction sought with a large enough effect; inconclusive = small, poorly fitted or top-dose-only effect, or another doubt; inactive = no such curve, though single readings can be large or run the other way.
% is set by controls: 0 for no effect and ±100 for the full control effect; potency is the fitted concentration of half-maximal effect.

Assay: qHTS Assay for Identifying Gametocytocidal Compounds (AID 743244);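 for max response: actives lower the fluorescent signal which means gametocytes are killed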
Conditions: P. falciparum 3D7 stage III-V gametocytes, alamarBlue, 72 h; max response: hits give low values
Method in brief: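 Late gametocytes (III–V), P. falciparum 3D7; 72 h drug, then 24 h alamarBlue; resazurin reduction read by fluorescence.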
With `CC[C@@]1(O)C(=O)OCc2c1cc1n(c2=O)Cc2cc3c([N+](=O)[O-])cccc3nc2-1` the max response was 2.02% (inactive). In the case of `Nc1c(N=Nc2ccc(-c3ccc(N=Nc4cc(S(=O)(=O)O)c5ccccc5c4N)cc3)cc2)cc(S(=O)(=O)O)c2ccccc12`, the max response is reported as 13.5% (inactive). With `Nc1ncnc2c1ncn2[C@@H]1O[C@H](COP(=O)(O)OP(=O)(O)OP(=O)(O)O)[C@@H](O)[C@H]1O` the max response was -2.1% (inactive). In the case of `C=C(NC(=O)C(=C)NC(=O)c1csc(C2=N[C@@H]3c4csc(n4)[C@H]4NC(=O)c5csc(n5)[C@H]([C@](C)(O)[C@@H](C)O)NC(=O)[C@H]5CSC(=N5)C(=CC)NC(=O)C([C@@H](C)O)NC(=O)c5csc(n5)[C@]3(CC2)NC(=O)[C@H](C)NC(=O)C(=C)NC(=O)[C@H](C)NC(=O)C([C@@H](C)CC)NC2C=Cc3c([C@H](C)O)cc(nc3C2O)C(=O)O[C@@H]4C)n1)C(N)=O` (some centres not stated), the Potency is reported as 11.2 µM (active). For `COC(=O)C1=C(C#N)NC(C)=C(C(=O)OC(C)C)C1c1cccc([N+](=O)[O-])c1` (configuration not stated), the max response was 13.2% (inactive). With `CC(=O)OC(C)OC(=O)C(C)c1ccc(-c2ccccc2)c(F)c1` (configuration not stated) the max response was -5.75% (inactive) and -9.98% (inactive). In the case of `CC(=O)N[C@@H](CC(=O)N[C@@H](CCC(=O)O)C(=O)O)C(=O)O`, the max response is reported as -4.86% (inactive). With `CC[N+](C)(C)Cc1ccccc1Br` the max response was 2.98% (inactive). With `CO[C@H]1C=CO[C@@]2(C)Oc3c(C)c(O)c4c(O)c(c(/C=N/N5CCN(C6CCCC6)CC5)c(O)c4c3C2=O)NC(=O)/C(C)=C\C=C[C@H](C)[C@H](O)[C@@H](C)[C@@H](O)[C@@H](C)[C@H](OC(C)=O)[C@@H]1C` the Potency was 10 µM (active). In the case of `CC(Oc1ccccc1)C(=O)N[C@@H]1C(=O)N2[C@@H]1SC(C)(C)[C@@H]2C(=O)O` (some centres not stated), the max response is reported as 15.7% (inactive). With `O=S(=O)(O)c1ccc2c(N=Nc3ccc(S(=O)(=O)O)c4ccccc34)c(O)c(S(=O)(=O)O)cc2c1` the max response was 11.5% (inactive). For `CCCCC(=O)O[C@]1(C(=O)CO)[C@H](C)C[C@H]2[C@@H]3CCC4=CC(=O)C=C[C@]4(C)[C@@]3(F)[C@@H](O)C[C@@]21C`, the max response was 12.3% (inactive). For `CC(=O)Oc1c(C)cc(OCC(O)CNC(C)C)c(C)c1C` (configuration not stated), the Potency was 15.8 µM (active). In the case of `COc1ccc(C[C@@H](C)NC[C@H](O)c2ccc(O)c(NC=O)c2)cc1`, the max response is reported as 19.6% (inactive). With `C=C1CC[C@@H]2[C@](C)(CO)[C@H](O)CC[C@@]2(C)[C@@H]1C/C=C1/C(=O)OC[C@H]1O` the Potency was 20 µM (active). For `C/C1=C2N=C(/C=C3N=C(/C(C)=C4\[N-][C@@](C)([C@@H]5N=C1[C@](C)(CCC(=O)NCC(C)OP(=O)(O)O[C@H]1[C@@H](O)[C@@H](n6cnc7cc(C)c(C)cc76)O[C@@H]1CO)[C@H]5CC(N)=O)[C@@](C)(CC(N)=O)[C@@H]4CCC(N)=O)[C@@](C)(CC(N)=O)[C@@H]\3CCC(N)=O)C(C)(C)[C@@H]/2CCC(N)=O.CC(=O)O.[Co]` (some centres not stated), the Potency was 20 µM (active). In the case of `OC[C@H]1O[C@@H](OCCc2ccc(O)cc2)[C@H](O)[C@@H](O)[C@@H]1O`, the max response is reported as 2.01% (inactive). In the case of `C[C@]12C=CC(=O)C=C1CC[C@@H]1[C@@H]2[C@@H](O)C[C@@]2(C)[C@H]1CC[C@]2(O)C(=O)COC(=O)CCC(=O)O`, the max response is reported as -8.44% (inactive). With `CO[C@@H]1[C@@H](O[C@@H]2O[C@H](C)[C@@H](O[C@H]3C[C@@](C)(O)[C@@H](O)[C@H](C)O3)[C@H](N(C)C)[C@H]2O)[C@@H](CC=O)C[C@@H](C)[C@@H](O[C@@H]2CC[C@H](N(C)C)[C@@H](C)O2)/C=C/C=C/C[C@@H](C)OC(=O)C[C@H]1O` the max response was 23.5% (inactive). In the case of `O=C1CSC2(CCN(CCCN3c4ccccc4Sc4ccc(Cl)cc43)CC2)N1`, the max response is reported as -3.9% (inactive). In the case of `CCC(=O)NCCC1CCc2ccc3c(c21)CCO3` (configuration not stated), the max response is reported as 12.4% (inactive). In the case of `CCCC(=O)Nc1ncnc2c1ncn2[C@@H]1O[C@@H]2COP(=O)(O)O[C@H]2[C@H]1OC(=O)CCC`, the max response is reported as -2.66% (inactive). For `C#C[C@]1(O)CC[C@H]2[C@@H]3CCC4=C/C(=N/O)CC[C@@H]4[C@H]3CC[C@@]21CC`, the max response was -2.15% (inactive). For `NCc1ccccc1CC(=O)N[C@@H]1C(=O)N2C(C(=O)O)=C(CSc3nnnn3CC(=O)O)CS[C@H]12`, the max response was 5.62% (inactive). For `COC(F)(F)C(Cl)Cl`, the max response was 1.97% (inactive). In the case of `Cc1cc(C(=O)NNCc2ccccc2)no1`, the max response is reported as -1.55% (inactive). With `CCNC(=O)[C@@H]1CCCN1C(=O)[C@H](CCCN=C(N)N)NC(=O)[C@H](CC(C)C)NC(=O)[C@@H](Cc1c[nH]c2ccccc12)NC(=O)[C@H](Cc1ccc(O)cc1)NC(=O)[C@H](CO)NC(=O)[C@H](Cc1c[nH]c2ccccc12)NC(=O)[C@H](Cc1cnc[nH]1)NC(=O)[C@@H]1CCC(=O)N1` the Potency was 6.31 µM (active). With `CC[C@@H](C(=O)[C@@H](C)[C@@H](O)[C@H](C)CCc1ccc(C)c(O)c1C(=O)O)[C@H]1O[C@](CC)([C@H]2CC[C@](O)(CC)[C@H](C)O2)C[C@@H]1C` the Potency was 7.08 µM (active). For `CC[C@H]1OC(=O)C[C@@H](O)[C@H](C)[C@@H](O[C@@H]2O[C@H](C)[C@@H](O)[C@H](N(C)C)[C@H]2O)[C@@H](CCN2C[C@H](C)C[C@H](C)C2)C[C@@H](C)C(=O)/C=C/C(C)=C/[C@@H]1CO[C@@H]1O[C@H](C)[C@@H](O)[C@@H](OC)[C@H]1OC`, the max response was -0.81% (inactive). For `C#CCOc1ccc2c(C)cc(=O)oc2c1`, the max response was 7.39% (inactive). With `CC1=C(/C=C/C(C)=C/C=C/C(C)=C/C=C/C=C(C)/C=C/C=C(C)/C=C/C2=C(C)CCCC2(C)C)C(C)(C)CCC1` the max response was -12% (inactive). With `CC1(C)S[C@@H]2[C@H](NC(=O)C(C(=O)O)c3ccsc3)C(=O)N2[C@H]1C(=O)O` (some centres not stated) the max response was 10.2% (inactive). In the case of `CCCCCCCCCCCCCC[n+]1ccc(C)cc1`, the Potency is reported as 7.94 µM (active). With `COc1cc([C@@H]2c3cc4c(cc3[C@@H](O[C@@H]3O[C@@H]5CO[C@@H](C)O[C@H]5[C@H](O)[C@H]3O)[C@H]3COC(=O)[C@H]23)OCO4)cc(OC)c1O` the max response was -3.58% (inactive). With `CO[C@H]1C[C@H](O[C@H]2[C@H](C)[C@@H](O[C@@H]3O[C@H](C)C[C@H](N(C)C)[C@H]3OC(C)=O)[C@@H](C)C[C@]3(CO3)C(=O)[C@H](C)[C@@H](OC(C)=O)[C@@H](C)[C@@H](C)OC(=O)[C@@H]2C)O[C@@H](C)[C@@H]1OC(C)=O` the max response was 7.91% (inactive). In the case of `Cc1c(C)c2c(c(C)c1O)CC[C@@](C)(CCC[C@H](C)CCC[C@H](C)CCCC(C)C)O2`, the max response is reported as 1.54% (inactive) and 7.72% (inactive). For `COC(=O)[C@H]1[C@H]2C[C@@H]3c4[nH]c5ccccc5c4CCN3C[C@H]2C[C@@H](OC(=O)c2cc(OC)c(OC)c(OC)c2)[C@@H]1OC`, the Potency was 8.91 µM (active).
